# Data reported in article PMC4336329 (PLoS ONE, 2015).
# Out of some 310,000 compounds screened, about 14,000 (4.5%) showed an effect of 50% or more. Effects have a minus sign here. This excerpt belongs to a sample that is enriched for strong results.
# Biological target: human ether-à-go-go-related gene (hERG) potassium channel (human, UniProt Q12809)
# Test: primary screen, population patch clamp on CHO cells stably expressing hERG; higher = less effect of the substance
# 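Note: peak tail current of the secondary pulse compared with the same well before compound.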
# Sequence of human ether-à-go-go-related gene (hERG) potassium channel (Q12809 whole entry, looked up): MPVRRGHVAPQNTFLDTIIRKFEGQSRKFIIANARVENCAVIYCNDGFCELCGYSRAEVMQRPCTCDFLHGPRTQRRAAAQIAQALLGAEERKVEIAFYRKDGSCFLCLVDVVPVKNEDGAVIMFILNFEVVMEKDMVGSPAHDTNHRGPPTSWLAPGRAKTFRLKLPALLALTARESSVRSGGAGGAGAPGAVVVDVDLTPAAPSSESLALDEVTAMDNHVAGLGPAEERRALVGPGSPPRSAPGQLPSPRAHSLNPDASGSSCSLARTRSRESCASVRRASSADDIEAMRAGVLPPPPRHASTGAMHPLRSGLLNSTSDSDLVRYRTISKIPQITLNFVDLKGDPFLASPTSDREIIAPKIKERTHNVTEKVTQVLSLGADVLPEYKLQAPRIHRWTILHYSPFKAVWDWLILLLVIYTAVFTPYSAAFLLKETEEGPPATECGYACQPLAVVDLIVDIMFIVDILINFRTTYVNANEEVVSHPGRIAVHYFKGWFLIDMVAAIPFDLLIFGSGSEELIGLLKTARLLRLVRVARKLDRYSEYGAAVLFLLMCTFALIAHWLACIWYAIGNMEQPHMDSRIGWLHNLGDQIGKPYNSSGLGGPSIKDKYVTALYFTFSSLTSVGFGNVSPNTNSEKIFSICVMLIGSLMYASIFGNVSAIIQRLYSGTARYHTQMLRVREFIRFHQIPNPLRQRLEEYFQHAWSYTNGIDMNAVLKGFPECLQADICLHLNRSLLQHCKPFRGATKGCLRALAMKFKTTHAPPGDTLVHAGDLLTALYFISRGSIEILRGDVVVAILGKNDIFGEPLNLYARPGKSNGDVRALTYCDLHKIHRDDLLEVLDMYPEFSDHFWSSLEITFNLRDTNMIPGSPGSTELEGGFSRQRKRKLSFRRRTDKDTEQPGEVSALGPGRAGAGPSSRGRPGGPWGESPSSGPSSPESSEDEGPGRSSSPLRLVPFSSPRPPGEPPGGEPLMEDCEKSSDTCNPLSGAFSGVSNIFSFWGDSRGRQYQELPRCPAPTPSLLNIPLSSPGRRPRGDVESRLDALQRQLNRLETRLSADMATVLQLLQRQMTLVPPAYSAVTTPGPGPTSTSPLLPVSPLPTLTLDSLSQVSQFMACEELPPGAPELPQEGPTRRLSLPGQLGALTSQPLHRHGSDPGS
row,SMILES,"hERG current change (%, negative = inhibition) at 10uM [%]"
1,CCOC(=O)N1CCN(C(=O)CCN2C(=O)COc3ccccc32)CC1,0.87
2,Cc1ccc(-c2csc(=Nc3cccnc3)n2CCCn2ccnc2)cc1C,-70.2
3,COc1cc2c(cc1OC)C(C1C(=O)CCCC1=O)N(C(=O)CCl)CC2 (stereo not drawn),14.1
4,CCCCc1cc(=O)oc2cc(C)cc(OC(C)C(=O)NCc3ccncc3)c12 (stereo not drawn),-36
5,COc1ccc(OCCn2cncn2)cc1,12.6
6,COc1ccc(NC(C)=O)cc1S(=O)(=O)N1CCN(C(=O)c2ccccc2F)CC1,-7.16
7,COc1ccc(/C=N\NC(=O)c2ccccc2F)cc1COc1ccc(F)cc1,27.1
8,Nc1nc(Nc2ccccc2F)nc(N2CCCC2)c1[N+](=O)[O-],4.5
9,COC(=O)c1ccccc1NC(=S)N(Cc1ccc2c(c1)OCO2)Cc1cc2ccc(OC)cc2[nH]c1=O,-13.6
10,CCN(CC)S(=O)(=O)c1ccc(-c2nnc(SCc3nnc(-c4ccccc4)o3)o2)cc1,7.63
11,CCC(C)NS(=O)(=O)c1ccc(NC(=O)c2ccc([N+](=O)[O-])cc2Cl)cc1 (stereo not drawn),-88.7
12,O=C(CNC(=O)c1ccccc1F)OCc1nc2ccccc2s1,20.6
13,O=C(C1CCC1)N1CCN(S(=O)(=O)c2ccc([N+](=O)[O-])cc2)CC1,-62.6
14,Cc1ccc(OCC(=O)NNC(=O)CSc2ncnc3sc(C)c(C)c23)cc1,39.6
15,O=C(Cc1ccccc1)N1CCN(C(=O)c2ccc([N+](=O)[O-])cc2)CC1,-51
16,N=C1C(c2nc3ccccc3[nH]2)=C(O)CN1NC(=O)c1c[nH]c2ccccc12,17
17,COC(=O)CC(NC(=S)NC(=O)c1ccccc1)c1ccc(Br)cc1 (stereo not drawn),6.8
18,O=C(CC(C(=O)O)c1ccc(Cl)cc1Cl)c1ccc(Cl)cc1 (stereo not drawn),11.4
19,COc1ccc(S(=O)(=O)Cc2ccc(C(=O)N3CCN(c4cccc(C)c4C)CC3)o2)cc1,-30.6
20,CC(C)N(C(=O)COC(=O)c1ccc(O)cc1)C(C)C,-1.54
21,O=C(/C=C/c1ccccc1)NC1CCS(=O)(=O)C1 (stereo not drawn),18.1
22,CCOC(=O)Cc1cc(=O)n2[nH]c(-c3ccc(Cl)cc3)cc2n1,-20.4
23,CCCNC(=O)c1c(C)cc(=O)oc1C,-6.11

row,SMILES,"hERG current change (%, negative = inhibition) at 10uM [%]"
1,COc1ccc(CCn2c(C3CCCCC3)nc3c(c(=O)c4ccccc4n3C)c2=O)cc1OC,-8.08
2,COc1ccc(NC(=O)CN(C)C(=O)Cc2c(C)nc3ccccc3c2C)cc1,-46.1
3,Cc1ccccc1-n1nc(C)c2c1N=C1C(Cl)=CC(Cl)=CN1C2c1ccc(C(=O)O)cc1 (stereo not drawn),11.9
4,COc1cc(NC(=O)c2c3c(nc4ccccc24)CCC3)cc(OC)c1,11.3
5,COc1ccc(C(CNCC(=O)Nc2ccccc2F)N(C)C)cc1.O=C(O)C(=O)O (stereo not drawn),-35.1
6,O=C(C1CCCN(Cc2ccccc2)C1)N1CCCCC1.O=C(O)C(=O)O (stereo not drawn),11.3
7,COC(=O)CCCCC1SCC(NC(=O)OC)C1NC(=O)OC (stereo not drawn),2.09
8,CN(C(=O)COC(=O)c1cn(C)c2ccccc12)C1CCCCC1,6.55
9,Cc1c(CN2CCC(CO)(Cc3ccccc3)CC2)c2ccccc2n1C,-37.8
10,CC1(C)Cc2c(cnn2-c2cccc(F)c2)C(NC(=O)CSc2ccncc2)C1 (stereo not drawn),-56.5
11,CC12CCC(=O)N1C(C(=O)Nc1cccc(S(=O)(=O)N3CCCCC3)c1)CS2 (stereo not drawn),-43.9
12,Cc1cccc(OCC(=O)Nc2ccc3c(C)cc(=O)oc3c2)c1,1.59
13,CCC(C(=O)OCCOCCN(CC)CC)c1ccccc1 (stereo not drawn),1.01
14,CCOC(=O)C(O)(CCC(O)(C(=O)OCC)C(=O)OCC)C(=O)OCC,5.85
15,Cc1ccc(N2CN(CCC3=CCCCC3)CNC2=S)cc1,18
16,CCCCN(CC)CCNC(=O)c1cc2c(C)nc3ccccc3c2o1,-53.5
17,COc1ccccc1CNC(=O)C(=O)c1cn(CC(=O)N2CCCC2)c2ccccc12,15.1
18,O=C(c1ccc2c(c1)ncn2C1CCCCCC1)N1CCC2(CC1)OCCO2,-2.37
19,CCN1CCCC1CNCc1ccc(OCc2ccc(Cl)nc2)c(OC)c1.Cl (stereo not drawn),-39.1
20,Cc1ccc(C(=O)N/C(=C\c2sccc2C)C(=O)NCCCN2CCOCC2)cc1,-17.7
21,CC(C)N(Cc1nc(-c2ccc(Cl)cc2)no1)Cc1nccn1C,-50.4
22,Clc1ncc(CN2CCN(Cc3ccccc3)CC2)s1,-4.52
23,CC(C)C(=O)Nc1sc2c(c1C(N)=O)CCN(Cc1ccccc1)C2.Cl,-108

row,SMILES,"hERG current change (%, negative = inhibition) at 10uM [%]"
1,CCCNc1c(NS(=O)(=O)c2ccc(C3CCCCC3)cc2)c(=O)oc2ccccc12,21.9
2,O=C(c1ccc(Cl)cc1)N1CCN(c2ccc(F)cc2)CC1,-34
3,O=S(=O)(c1ccc(F)cc1)N1CCCC(c2nc(-c3ccc(F)cc3)no2)C1 (stereo not drawn),-13.9
4,COc1ccc(-c2cc(C(=O)N3CCCCCC3)no2)cc1OC,7.06
5,Cc1ccc(S(=O)(=O)N(CC(O)CN2CCCCC2)c2ccccc2)cc1.Cl (stereo not drawn),-67.9
6,Cc1c(C(=O)N2CCCCC2)c(S(=O)(=O)N2CCC(C)CC2)c(C)n1C,3.48
7,COCCNC(=O)CCn1nc(-c2ccc(Cl)cc2)ccc1=O,-30.2
8,O=C(CN1C(=O)NC2(CCCCC2)C1=O)N1CCN(S(=O)(=O)c2ccc(F)cc2)CC1,4.02
9,COc1ccc(N2CCN(c3nc4ccccn4c(=O)c3/C=C(\C#N)S(=O)(=O)c3ccccc3)CC2)cc1,-2.49
10,Cc1ccc(CN(C(=O)Cn2nnc3ccccc32)C(C(=O)NCc2ccco2)c2cccs2)cc1 (stereo not drawn),-23.1
11,CCOC(=O)C1CCCN(c2c(N3CCC(N4CCCCC4)CC3)c(=O)c2=O)C1 (stereo not drawn),-0.665
12,CCCCOc1ccc(C(=O)NCC(=O)N2CC=C(c3ccccc3)CC2)cc1,16.8
13,COc1ccccc1NC(=O)c1sc(Cl)nc1C,2.93
14,Clc1ccc(Cl)c(OCCCCN2CCNCC2)c1.O=C(O)C(=O)O,-17.4
15,Cc1cc(NC(=O)COC(=O)c2n[nH]c3ccccc23)no1,8.9
16,O=C(CNC(=S)N(CCCN1CCOCC1)Cc1cccs1)NC1CCCCC1,-31.2
17,Cn1c(=O)c2c(ncn2CC(O)CNc2ccc(F)cc2)n(C)c1=O (stereo not drawn),1.35
18,CCOC(=O)C1CCN(CCC(=O)Nc2cccc(C)c2)CC1.Cl,-66.8
19,Cc1ccc(S(=O)(=O)N(C)c2nc3ccccc3n3c(C(C)C)nnc23)cc1,-28.1
20,COC(=O)[C@H](CC(C)C)NC(=O)N1CCC(C)CC1,16.7
21,CN(C)c1ccc(C(=O)N2CCCC(N3CCN(Cc4ccc5c(c4)OCO5)CC3)C2)cc1 (stereo not drawn),-82.3
22,O=C(NCc1ccccc1)NS(=O)(=O)c1ccccc1Cl,-4.3
23,O=C(NCCN1CCOCC1)c1ccc(Cl)c(S(=O)(=O)N2CCCC2)c1,-0.109

row,SMILES,"hERG current change (%, negative = inhibition) at 10uM [%]"
1,Cc1cccc(/C(N)=N/OC(=O)c2ccc(Br)o2)c1,11.7
2,COc1ccc(NC(=O)CSc2nnc(-c3ccccn3)n2N)cc1Cl,-2.27
3,O=C(CSc1nc2c(oc3ccccc32)c(=O)n1CC1CCCO1)NCc1ccccc1 (stereo not drawn),-15.8
4,NC(=O)C1CCN(C(=O)C2CC(=O)N(c3ccc(F)cc3)C2)CC1 (stereo not drawn),13.7
5,O=C(O)CC1Sc2ccccc2NC1=O (stereo not drawn),-13.4
6,NC(=O)c1ccccc1NC(=O)C1CCCO1 (stereo not drawn),8.51
7,COc1ccc(-c2nnc(SCc3nnc(-c4ccc(Cl)cc4)o3)n2-c2ccccc2)cc1,-56
8,COc1ccc(CN2CCCC(C(=O)c3cccc(C(F)(F)F)c3)C2)cc1O (stereo not drawn),-62.2
9,COc1ccc(/C=N/Nc2nnc(Cc3ccccc3)c(=O)[nH]2)cc1OC,-61.4
10,Cc1ccc2[nH]c3c(NCCCN4CCCC4=O)ncnc3c2c1,-13.7
11,CCCC(=O)c1ccc(N2CCN(C(=O)OCC)CC2)c(F)c1,-14.2
12,O=C(CSc1nnc(-c2ccco2)o1)NCC(=O)c1ccccc1,-4.72
13,CCOC(=O)N1CCN(C/C(C)=C/c2ccccc2)CC1,-25.1
14,O=C(/C=C/c1ccco1)N1CCN(c2ccccc2)CC1,-1.71
15,CC(=O)Nc1cccc(/C(C)=N/NC(=O)c2cc(-c3ccncc3)nc3ccccc23)c1,-6.95
16,COc1ccc2sc(N(CCN(C)C)C(=O)c3ccc4ccccc4c3)nc2c1.Cl,-0.0157
17,O=C(NCc1cccs1)c1cc2c(s1)-c1ccccc1OC2,1.42
18,CN1CCN(c2ccc([N+](=O)[O-])c(NCc3ccco3)c2)CC1,-51.9
19,CC(=O)c1c(C(C)=O)c(C)n(C(c2ccccc2)c2ccccc2)c1C,-9.83
20,Cc1ccc(CN2C3CCCC2CC(NC(=O)c2ccc(F)cc2)C3)cc1 (stereo not drawn),-74.1
21,CN(Cc1cn[nH]c1-c1ccc(-c2ccccc2)cc1)CC1CCOCC1,-46.2
